This is a sample that favours compounds with a hit; in the whole collection about 5.7% have one here.
HepG2 tox: qHTS for Inhibitors of TGF-b: Cytotox Counterscreen. HepG2 CAGA-GFP viability, ATP luminescence, 18 h. Potency, µM (top dose mostly 46.1 µM), for the others: at the top dose activity change, negative = cytotoxicity, most hits filed as cytotoxic. hit rate 0.76% among 410,000. AID 588856, 2011; also: potency is read from the fitted curve at half-maximal effect
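HepG2 CAGA-GFP cells (1000/well, DMEM with 1% FBS) received compound, then TGF-beta at 500 pg/mL final, and were incubated 18 hours at 37 degrees C. Viability was read by CellTiter-Glo luminescence. Media-only wells were set as complete cell-killing and DMSO as no toxicity.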
ATXN viability: Viability Counterscreen for Primary qHTS for Inhibitors of ATXN expression | S2 cells (HEK-293 line with an ATXN2-luciferase reporter) viability, CellTiter-Fluor protease fluorescence, 24 h | Potency, µM (titrated, usually from 56.7 µM), most hits filed as cytotoxic | hit rate 0.49% among 400,000 | AID 651635, 2014; also: potency is read from the fitted curve at half-maximal effect; nearly all actives have a fitted effect of over 40% in size
ATXN2 expr inh: Primary qHTS for Inhibitors of ATXN expression. HEK-293 ATXN2-luciferase reporter, luminescence, 24 h. Potency, µM (highest dose often 57 µM), without a hit: top-dose activity change, negative = inhibition, hits mostly inhibitors. hit rate 0.72% among 360,000. AID 1745845, 2022; also: potency is read from the fitted curve at half-maximal effect; % is scaled to controls: 0 for no effect and ±100 for the full control effect; nearly all actives have a fitted effect of over 55% in size
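ATXN2-luciferase reporter cells (luciferase flanked by upstream and downstream ATXN2 gene portions) were treated 24 h at 37 °C with compounds at up to 57 uM. SteadyGlo luminescence gave expression; GF-AFC fluorescence gave viability.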
TGFb inhibitor: qHTS for Inhibitors of TGF-b; HepG2 CAGA-GFP TGF-b/SMAD3 reporter, GFP fluorescence, 18 h; TGF-beta stimulated, 500 pg/mL final; Potency, µM (highest dose often 46.1 µM), inactives show at the highest dose activity, negative = inhibition, actives largely listed as inhibitors; hit rate 1.2% among 410,000; also: potency is read from the fitted curve at half-maximal effect; % is scaled to controls: 0 for no effect and ±100 for the full control effect; nearly all actives have a fitted effect of over 65% in size
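Smad-responsive CAGA-GFP expression was quantified in HEPG2 cells exposed to compounds and 500 pg/mL final TGF-beta for 18 h at 37 degrees C; unstimulated wells defined full inhibition.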
IL1B secr inh: qHTS for Inhibitors of Inflammasome Signaling: IL-1-beta AlphaLISA Primary Screen; THP-1 LPS/ATP IL-1B secretion, AlphaLISA, 16 h; hits give low values; activity change, % at 57.5 µM; hit rate 4.7% among 360,000; in the data active = activity change below about -50%; inconclusive = mostly about -30% to -49%; also: % is scaled to controls: 0 for no effect and ±100 for the full control effect
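THP-1 cells pretreated 1 hr with compounds (up to 57.5 uM final), then stimulated with LPS (250 ng/mL final) plus ATP (1.25 mM final); secreted IL-1B measured by AlphaLISA after 16 hr, decreased signal indicating inhibition.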
An asterisk follows results filed as active; i = inactive; ? = inconclusive; · = no result shown; [ ] = remark or other dose. Unless noted, calls follow the shape of the dose curve; as a rule, active = well fitted curve in the direction sought with a large enough effect; inconclusive = small, poorly fitted or top-dose-only effect, or another doubt; inactive = no such curve, though single readings can be large; an effect the other way counts as inactive or inconclusive.

SMILES	HepG2 tox	ATXN viability	ATXN2 expr inh	TGFb inhibitor	IL1B secr inh
Cc1cc(NC(=O)c2cccs2)cc(-c2nc3cc(Cl)ccc3o2)c1O	-3.4%	i	1.3%	17.7%	·
COc1ccc2c(c1OC)C(=O)OC2c1ccc(O)cc1 (stereo unspecified)	6.5%	·	·	15.0%	·
CCOC(=O)N1CCC(NC(=O)c2ccc3c(c2)N(Cc2ccc(F)cc2)C(=O)c2ccccc2S3(=O)=O)CC1	-22.3%	·	·	·	·
O=C(N/N=C/c1ccco1)c1ccccc1OCc1ccccc1Cl	-3.3%	i	-3.6%	-3.8%	11.0
O=C(c1ccc(CSc2nc3ccncc3[nH]2)cc1)N1CCCCCC1	-38.5%	i	?	-15.6%	48.3
O=C(NCC1OCCc2ccccc21)c1ccc(NC(=O)c2ccccc2Cl)cc1 (stereo unspecified)	14.8%	i	-15.8%	14.5%	-73.4*
CC(=O)[C@@]1(O)CC[C@H]2[C@@H]3C[C@H](C)C4=CC(=O)CC[C@]4(C)[C@H]3CC[C@@]21C	-64.8%	i	-5.7%	-12.1%	?
C=CC[C@@H](CC(=O)N(CCO)Cc1ccccc1)C(=O)NC[C@H](OC(=O)[C@@H](CC=C)Cc1ccc(F)cc1)c1ccccc1	-90.7%	20µM*	?	?	-71.0*
CCCNC(=O)c1cc2c(c(-c3cccc(-c4ccc(F)cc4)c3)n1)[C@@H](CCO)N(S(=O)C(C)(C)C)C2 (stereo partly specified)	-29.7%	?	?	15.8µM*	-27.7
COc1ccccc1CNc1nc(NCc2ccc(NC(C)=O)cc2)c2sccc2n1	-78.4%	i	?	17.8µM*	-9.3
CCCC(=O)c1cc(F)c(N2CCN(S(=O)(=O)c3ccccc3)CC2)cc1C	-24.3%	i	-16.5%	-27.3%	-58.8*
CCOC(=O)c1c(C)sc(-c2c(-c3ccc(OC)c(F)c3)[nH]c3c2c(=O)[nH]c(=O)n3C)c1O	-3.3%	i	-0.6%	6.1%	·
Cn1ncc2c(N3CCN(c4ccccc4Cl)CC3)ncnc21	-15.6%	·	·	-0.8%	·
c1ccc(CCNCCCOc2cccc3ccccc23)cc1	-84.5%	?	?	?	-100.8*
Nc1nccc(NCCSCc2ccccc2)n1	-12.3%	i	-23.8%	-6.5%	-63.9*
Nc1nc2ccccc2n1Cc1ccc(F)cc1	·	i	-16.5%	·	·
CN(CC(=O)Nc1cccc(F)c1)C(=O)c1cccc(S(=O)(=O)N2CCN(c3ccc(F)cc3)CC2)c1	-29.0%	i	?	12.6µM*	-1.3
CCOc1ccc(NC(=O)Cn2cc(C(=O)c3ccc(CC)cc3)c(=O)c3ccc(C)nc32)cc1	3.1%	i	-13.7%	-10.3%	·
CCN(CC)CCNC(=O)C12CC3CC(CC(C3)C1)C2	1.6%	?	-11.9%	12.4%	-1.6
CC(C)Nc1nc(Cl)nc(N(C#N)CN2C(=O)c3ccccc3S2(=O)=O)n1	-34.0%	?	·	?	?
O=C(Nc1ccc(N2CCN(C(=O)c3cccs3)CC2)cc1)c1ccccc1Cl	-6.5%	i	-29.2%	-23.3%	-56.8*
COc1ccc(-c2nc3ccc(C)cn3c2Nc2ccc3c(c2)OCO3)cc1	-4.3%	i	23.7%	-7.4%	·
COc1cc(C(=O)NNC(=O)c2cc(-c3ccccc3)n[nH]2)cc(OC)c1C	-18.0%	?	-23.9%	-19.9%	-63.9*
CC(C)c1ccc(-c2cc(C(=O)N3CCOCC3)c3cc(Br)ccc3n2)cc1	1.2%	i	15.1%	5.4%	-72.7*
COc1ccc(C(=S)N2CCN(c3cccc(Cl)c3)CC2)c(OC)c1	-27.4%	i	?	?	50.0
SMILES	HepG2 tox	ATXN viability	ATXN2 expr inh	TGFb inhibitor	IL1B secr inh
CN(C)CC/C=C1/c2cc(F)ccc2Sc2ccc(Cl)cc21	i	i	?	?	-51.4*
CCCCN(CCCC)Cc1ccc(C(=O)NNC(=O)Nc2ccc(F)cc2)o1	17.8µM*	i	-7.0%	0.0%	-18.3
C#Cc1cccc(Nc2ncnc3cc(OCCOC)c(OCCO)cc23)c1	·	·	-28.0%	·	·
O=C(CNC(=S)N(CCCN1CCOCC1)Cc1cccs1)NC1CCCCCCC1	-14.8%	i	-23.1%	-26.2%	-53.9*
Cc1ccc(N=Nc2ccc(O)cc2)c(Br)c1	-0.4%	?	89.3%	?	-85.8*
O=C(NCCN1C(=O)S/C(=C\c2ccc(Cl)c(Cl)c2)C1=O)C1COc2ccccc2O1 (stereo unspecified)	-1.8%	i	6.3%[11.3 µM]	?	-56.3*
Cc1cccc2cc(CN(Cc3ccccc3)C(=S)NCCCN(C)C)c(=O)[nH]c12	-23.8%	?	-33.8%	-2.4%	-84.5*
COC(=O)c1ccc(C(=O)N(Cc2ccccc2)c2ccccc2)cc1	-3.6%	i	5.4%	-5.5%	11.3
CCOC(=O)C1(Cc2cccc(OC)c2)CCN(Cc2cccnc2)CC1	7.7%	i	-25.6%	10.8%	11.2
CSCCC(NC(=O)c1ccccc1Cl)C(=O)N1CCN(C(C)=O)CC1 (stereo unspecified)	-2.9%	i	4.7%	8.2%	2.0
CCc1ccc(NC(=O)C(CC)n2c(=O)c(C(F)(F)F)nc3ccccc32)cc1 (stereo unspecified)	-0.8%	i	8.3%	4.3%	·
O=C(CCN1CCN(c2ccccc2)CC1)NNC(=O)Cc1ccc(Br)cc1	-6.2%	i	-1.1%	-2.4%	-54.8*
CC(=O)CC/C=C(\C)CC/C=C(\C)CC/C=C(\C)CCC=C(C)C	·	i	7.1%	·	·
O=C1NC(=Nc2ccccc2Cl)S/C1=C\c1ccc(C(=O)O)cc1	-1.3%	i	·	-11.6%	-2.7
CCCCCCN1C[C@H](O)[C@@H](n2cc(-c3ccc(F)cc3)nn2)C[C@@H]1c1ccc(C)cc1	-33.3%	?	-9.9%	-23.9%	-18.3
COc1ccccc1Nc1nc(NCCCN(C)C)nc(N)c1[N+](=O)[O-]	-1.4%	i	0.0%	6.5%	-63.5*
O=C(Cc1cccc(NC(=O)C2CCCN(C(=O)CCc3ccccc3)C2)c1)Nc1ccc(C(=O)N2CCCCC2)cc1 (stereo unspecified)	-8.8%	?	-21.6%	?	-108.3*
COc1cc(C(=O)OCc2cc(=O)n3ccsc3n2)cc(OC)c1OC	-12.1%	i	-2.7%	-17.0%	·
CC1CC(C)CN(CCCNC(=O)c2cc3c(s2)-c2ccccc2OC3)C1 (stereo unspecified)	-82.1%	?	25.1µM*	?	-8.2
Clc1ccc(Cl)c(OCCCCNCc2ccccc2)c1	15.8µM*	i	-13.4%	?	-101.6*
COC(=O)c1ccc(NC(=O)c2nc(S(=O)(=O)Cc3cccc(C)c3)ncc2Cl)cc1	22.4µM*	28.2µM*	?	?	-102.8*
COc1cccc(CNC(=O)c2oc3ccc4c(c3c2C)C(=O)CC(C)(C)O4)c1OC	-15.1%	·	·	·	·
Cc1ccc2[nH]c(=O)c3cc(C(=O)N(C)c4ccc(Br)cc4)sc3c2c1	-20.4%	i	11.4%	-3.3%	·
NC(=O)c1cc(C(=O)c2cccc(Cl)c2Cl)c[nH]1	-18.9%	i	3.6%	-1.8%	7.8
COc1ccc(Nc2ccc3c(c2)=NC2(CCCCC2)[N+]=3[O-])cc1	12.6µM*	·	?	3.16µM*	-97.0*
